PubChem BioAssay (NCATS)
Results filed as inconclusive are left out. The source made the active and inactive calls. Unless noted, the call rests on the fitted dose curve; in most records, active means well fitted curve in the direction sought with a large enough effect; inconclusive means small, poorly fitted or top-dose-only effect, or another doubt; inactive means no such curve, though single readings can be large; an effect the other way counts as inactive or inconclusive.

Legend:
[1] = target: Thioredoxin reductase 1, cytoplasmic (Rattus norvegicus) (UniProt O89049); assay: qHTS Assay for Substrates of Mammalian Selenoprotein Thioredoxin Reductase 1 (TrxR1) (AID 488772);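 further: series mostly up to about 57 µM; a drop in NADPH fluorescence below the no-compound background marks a TrxR1 substrate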
Sequence of Thioredoxin reductase 1, cytoplasmic (Rattus norvegicus) (O89049 whole entry, looked up): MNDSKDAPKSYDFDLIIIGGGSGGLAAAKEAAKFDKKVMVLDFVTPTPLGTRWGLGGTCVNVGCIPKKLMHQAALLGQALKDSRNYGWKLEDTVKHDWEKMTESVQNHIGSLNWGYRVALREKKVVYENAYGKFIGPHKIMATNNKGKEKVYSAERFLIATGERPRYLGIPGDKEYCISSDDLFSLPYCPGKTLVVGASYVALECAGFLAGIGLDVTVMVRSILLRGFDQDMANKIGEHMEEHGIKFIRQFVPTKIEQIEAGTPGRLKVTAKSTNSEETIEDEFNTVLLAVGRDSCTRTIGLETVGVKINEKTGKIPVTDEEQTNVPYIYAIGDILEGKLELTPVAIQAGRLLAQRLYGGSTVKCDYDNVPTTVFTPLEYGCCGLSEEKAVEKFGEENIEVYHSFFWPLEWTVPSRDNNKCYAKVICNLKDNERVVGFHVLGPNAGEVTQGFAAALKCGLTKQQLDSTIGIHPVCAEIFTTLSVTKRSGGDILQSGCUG
Procedure, shortened: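 In this dual-purpose format, potential substrates are identified from the first fluorescence read after selenite addition, not from the 8-minute delta. Rat enzyme is preincubated with NADPH and then with compound at ~22 deg C.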

[2] = target: Thioredoxin reductase 1, cytoplasmic (Rattus norvegicus) (UniProt O89049); assay: qHTS Assay for Inhibitors of Mammalian Selenoprotein Thioredoxin Reductase 1 (TrxR1) (AID 488773);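 further: drop in NADPH fluorescence over an 8 min run after selenite addition; series mostly up to about 57 µM; nearly all actives have a fitted effect of over 40% in size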
Procedure, shortened: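 Inhibition is scored from the loss of NADPH fluorescence between first and last reads of an 8-min kinetic run. Selenite (400 uM) was the substrate, added after 15 min compound preincubation at room temperature.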

[3] = target: Flap endonuclease 1 (Homo sapiens) (UniProt P39748); assay: qHTS Validation Assay for the Inhibitors of Human Flap endonuclease 1 (FEN1) (AID 488816)
Sequence of Flap endonuclease 1 (Homo sapiens) (P39748 whole entry, looked up): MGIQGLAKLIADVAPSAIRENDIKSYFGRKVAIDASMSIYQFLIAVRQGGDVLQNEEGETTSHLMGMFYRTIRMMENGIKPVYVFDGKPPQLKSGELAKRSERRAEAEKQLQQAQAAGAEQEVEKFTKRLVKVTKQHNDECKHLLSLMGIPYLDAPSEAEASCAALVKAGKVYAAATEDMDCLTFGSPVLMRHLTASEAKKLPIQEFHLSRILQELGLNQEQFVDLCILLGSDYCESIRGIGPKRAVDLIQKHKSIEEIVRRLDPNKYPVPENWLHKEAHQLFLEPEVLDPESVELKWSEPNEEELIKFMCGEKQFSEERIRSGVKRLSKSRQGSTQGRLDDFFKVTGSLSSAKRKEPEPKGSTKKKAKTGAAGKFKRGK
Procedure, shortened: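 Enzyme reagent 10 nM; cpds pinned; 15 min RT preinc.; substrate 50 nM final; reads t=0 and 15 min; no-enzyme buffer wells as neg. control; normalized data, 4-parameter Hill fit.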

[4] = target: M-phase phosphoprotein 8 (Homo sapiens) (UniProt Q99549); assay: qHTS Validation Assay for Inhibitors for MPP8 Chromodomain Interactions with Methylated Histone Tails (AID 488949);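 further: 50 nM MPP8 with 50 nM peptide preformed then compounds added for 30 min; AlphaScreen signal from MPP8 chromodomain bound to biotinylated H3K9me3 peptide; top concentration of the series differs between compounds; nearly all actives have a fitted effect of over 55% in size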
Sequence of M-phase phosphoprotein 8 (Homo sapiens) (Q99549 whole entry, looked up): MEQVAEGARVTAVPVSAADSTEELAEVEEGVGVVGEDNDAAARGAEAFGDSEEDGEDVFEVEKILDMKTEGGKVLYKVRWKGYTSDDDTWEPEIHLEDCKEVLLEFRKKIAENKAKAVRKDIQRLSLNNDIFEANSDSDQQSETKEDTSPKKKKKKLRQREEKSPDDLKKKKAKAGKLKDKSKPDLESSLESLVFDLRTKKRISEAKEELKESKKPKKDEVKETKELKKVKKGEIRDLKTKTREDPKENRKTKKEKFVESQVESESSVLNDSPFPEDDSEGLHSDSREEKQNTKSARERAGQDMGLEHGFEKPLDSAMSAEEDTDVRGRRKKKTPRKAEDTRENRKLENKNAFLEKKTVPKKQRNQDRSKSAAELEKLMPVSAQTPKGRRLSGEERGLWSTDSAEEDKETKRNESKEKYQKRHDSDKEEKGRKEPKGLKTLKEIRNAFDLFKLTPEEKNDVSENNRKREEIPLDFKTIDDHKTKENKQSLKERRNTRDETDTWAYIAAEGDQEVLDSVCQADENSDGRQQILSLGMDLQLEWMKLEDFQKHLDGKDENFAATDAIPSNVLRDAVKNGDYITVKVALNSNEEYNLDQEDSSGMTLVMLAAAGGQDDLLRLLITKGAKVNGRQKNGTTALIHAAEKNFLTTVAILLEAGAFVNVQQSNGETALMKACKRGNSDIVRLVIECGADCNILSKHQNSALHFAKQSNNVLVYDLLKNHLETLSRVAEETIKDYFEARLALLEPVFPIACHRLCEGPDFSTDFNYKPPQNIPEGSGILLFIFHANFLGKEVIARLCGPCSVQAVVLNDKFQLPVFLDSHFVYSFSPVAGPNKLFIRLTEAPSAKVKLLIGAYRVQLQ
Procedure, shortened: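 50 nM MPP8 + 50 nM b-H3K9me3 peptide, PBS pH 7.4/0.01% Tween-20, 30 min RT; + cpd 30 min RT; + AlphaScreen donor/Ni-chelate acceptor beads 10 ug/mL final, 30 min dark; luminescence read.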

[5] = target: Methanococcus maripaludis chaperonin (MmCpn) (UniProt Q6LX38); assay: High-Throughput Screening for Modulators of Cytosolic Chaperonin Activity: MmCpn Primary Screen (AID 488978);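 further: 50 nM MmCpn enzyme hydrolysing 30 µM ATP at 37 °C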
Procedure, shortened: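 Steps: chaperonin 50 nM final; add compound, 5 min RT; start with ATP, 30 uM final; hold 10 min at 37C; add ADP Transcreener HTRF reagent, 5 min; read ex 320, em 590 and 665 nm.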

[6] = target: D(1A) dopamine receptor (Homo sapiens) (UniProt P21728); assay: HTS Assay for Allosteric Agonists of the Human D1 Dopamine Receptor: Primary Screen for Agonists (AID 488981)
Sequence of D(1A) dopamine receptor (Homo sapiens) (P21728 whole entry, looked up): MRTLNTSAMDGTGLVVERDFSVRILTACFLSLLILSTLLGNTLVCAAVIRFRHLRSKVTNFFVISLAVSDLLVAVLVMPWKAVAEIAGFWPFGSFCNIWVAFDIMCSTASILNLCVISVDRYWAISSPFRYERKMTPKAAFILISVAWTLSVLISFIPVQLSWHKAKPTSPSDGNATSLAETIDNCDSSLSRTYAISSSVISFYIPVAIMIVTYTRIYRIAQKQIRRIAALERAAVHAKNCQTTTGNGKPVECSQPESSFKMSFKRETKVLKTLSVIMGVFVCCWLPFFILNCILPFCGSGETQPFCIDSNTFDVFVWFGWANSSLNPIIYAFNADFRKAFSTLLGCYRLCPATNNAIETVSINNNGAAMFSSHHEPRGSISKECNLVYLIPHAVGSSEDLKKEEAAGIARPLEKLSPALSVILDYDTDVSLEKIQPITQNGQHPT
Procedure, shortened: (§1)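 Tetracycline-induced HEK293 Trex D1 cells with forced coupling to calcium, loaded with no-wash calcium dye; kinetic fluorescence read 180 s after compound addition for agonism, then a further 180 s after an EC20 dopamine challenge for potentiation.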

[7] = target: D(1A) dopamine receptor (Homo sapiens) (UniProt P21728); assay: HTS Assay for Allosteric Agonists of the Human D1 Dopamine Receptor: Primary Screen for Potentiators (AID 488982)
Procedure, shortened: as §1

[8] = target: D(1A) dopamine receptor (Homo sapiens) (UniProt P21728); assay: HTS Assay for Allosteric Agonists of the Human D1 Dopamine Receptor: Primary Screen for Antagonists (AID 488983);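 further: calcium flux response to an EC80 dopamine challenge measured with no-wash dye; nearly all actives have a fitted effect of over 65% in size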
Procedure, shortened: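 In this primary screen, compounds are applied to calcium-dye-loaded HEK293 T-REx cells with force-coupled D1 expression induced overnight at 30 C. An EC80 of dopamine follows the 180 s compound phase, and calcium is monitored for a further 180 s.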

[9] = Validation screen for small molecules that induce genotoxicity in human embryonic kidney (HEK293T) cells expressing luciferase-tagged ELG1 (AID 493106)
Procedure, shortened: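 In this validation screen, increased ELG1-luciferase signal flags compounds causing genetic stress. HEK293T reporter cells are treated 16 hr (37 °C, 5% CO2), developed with ONE-Glo for 30 min at room temperature, and imaged on a CCD-based reader.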

[10] = qHTS for Inhibitors of Cell Surface uPA Generation: Validation Assay (AID 493164);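 further: RAW 264.7 macrophage cells exposed to compound for 18 h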
Procedure, shortened: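 Compounds are titrated over seven points (2.45 nM–38.3 uM final) onto pre-plated RAW 264.7 cells and incubated for 18 h. Retained intracellular ATP, measured with ATP-Lite, indicates blocked lethal factor entry.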

[11] = target: Peptidyl-prolyl cis-trans isomerase NIMA-interacting 1 (Homo sapiens) (UniProt Q13526); assay: qHTS Validation Assay to Find Inhibitors of Pin1 (AID 504536; active means well fitted inhibition curve with a large enough effect in the polarisation, with a control signal flat, not every such curve was filed as active; the % refers to the polarisation)
Sequence of Peptidyl-prolyl cis-trans isomerase NIMA-interacting 1 (Homo sapiens) (Q13526 whole entry, looked up): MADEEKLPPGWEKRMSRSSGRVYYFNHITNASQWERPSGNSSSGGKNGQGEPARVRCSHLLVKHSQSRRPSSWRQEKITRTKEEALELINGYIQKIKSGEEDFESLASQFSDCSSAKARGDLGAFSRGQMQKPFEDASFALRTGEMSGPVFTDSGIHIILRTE
Procedure, shortened: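 Fluorescence polarization competition: compounds (titration) displace HiFluor-488-labeled Pin1-1b peptide from Pin1 (0.3 uM final) in pH 7.5 HEPES buffer with DTT, 10 min at room temperature; %Activity normalized to no-enzyme wells, curves fitted.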

[12] = target: Phosphoglycerate kinase, glycosomal (Trypanosoma brucei brucei) (UniProt P07378); assay: qHTS Validation Assay to Find Inhibitors of Phosphoglycerate Kinase (AID 504547)
Sequence of Phosphoglycerate kinase, glycosomal (Trypanosoma brucei brucei) (P07378 whole entry, looked up): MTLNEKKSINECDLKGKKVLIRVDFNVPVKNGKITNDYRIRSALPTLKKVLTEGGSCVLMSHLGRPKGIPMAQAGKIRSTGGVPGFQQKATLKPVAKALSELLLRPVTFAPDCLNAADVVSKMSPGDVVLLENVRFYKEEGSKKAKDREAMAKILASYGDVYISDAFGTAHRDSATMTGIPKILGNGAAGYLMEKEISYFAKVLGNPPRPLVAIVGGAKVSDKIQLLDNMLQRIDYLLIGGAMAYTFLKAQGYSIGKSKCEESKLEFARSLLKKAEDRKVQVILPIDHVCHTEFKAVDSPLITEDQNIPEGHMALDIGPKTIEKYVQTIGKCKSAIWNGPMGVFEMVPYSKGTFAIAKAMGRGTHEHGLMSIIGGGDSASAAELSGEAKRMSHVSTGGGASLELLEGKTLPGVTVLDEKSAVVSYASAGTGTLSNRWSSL
Procedure, shortened: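 Compounds are pinned into the substrate/PGK mixture, and GAPDH (100nM final) is added to start the reaction by producing 1,3-BPG. After 60 minutes at room temperature, Kinase-Glo Plus is added and luminescence is measured 10 minutes later.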

[13] = target: phosphoglycerate mutase (Leishmania major) (UniProt Q4Q090); assay: qHTS Validation Assay to Find Inhibitors of Phosphoglycerate Mutase (AID 504548); further: series mostly up to about 58 µM
Procedure, shortened: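 Lm PGAM 1.25nM final; 100 mM TEA pH 7.6, 5 mM MgCl2, 0.01% Tween-20; 45 min RT; Kinase-GloPlus, 10 min; end-point luminescence. Enzyme-free wells as negative controls.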

[14] = target: Ubiquitin carboxyl-terminal hydrolase 1 (Homo sapiens) (UniProt O94782); assay: Inhibitors of USP1/UAF1: Pilot qHTS (AID 504865);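 further: rhodamine fluorescence freed from ubiquitin-rhodamine substrate followed over time; top concentration of the series differs between compounds; nearly all actives have a fitted effect of over 35% in size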
Sequence of Ubiquitin carboxyl-terminal hydrolase 1 (Homo sapiens) (O94782 whole entry, looked up): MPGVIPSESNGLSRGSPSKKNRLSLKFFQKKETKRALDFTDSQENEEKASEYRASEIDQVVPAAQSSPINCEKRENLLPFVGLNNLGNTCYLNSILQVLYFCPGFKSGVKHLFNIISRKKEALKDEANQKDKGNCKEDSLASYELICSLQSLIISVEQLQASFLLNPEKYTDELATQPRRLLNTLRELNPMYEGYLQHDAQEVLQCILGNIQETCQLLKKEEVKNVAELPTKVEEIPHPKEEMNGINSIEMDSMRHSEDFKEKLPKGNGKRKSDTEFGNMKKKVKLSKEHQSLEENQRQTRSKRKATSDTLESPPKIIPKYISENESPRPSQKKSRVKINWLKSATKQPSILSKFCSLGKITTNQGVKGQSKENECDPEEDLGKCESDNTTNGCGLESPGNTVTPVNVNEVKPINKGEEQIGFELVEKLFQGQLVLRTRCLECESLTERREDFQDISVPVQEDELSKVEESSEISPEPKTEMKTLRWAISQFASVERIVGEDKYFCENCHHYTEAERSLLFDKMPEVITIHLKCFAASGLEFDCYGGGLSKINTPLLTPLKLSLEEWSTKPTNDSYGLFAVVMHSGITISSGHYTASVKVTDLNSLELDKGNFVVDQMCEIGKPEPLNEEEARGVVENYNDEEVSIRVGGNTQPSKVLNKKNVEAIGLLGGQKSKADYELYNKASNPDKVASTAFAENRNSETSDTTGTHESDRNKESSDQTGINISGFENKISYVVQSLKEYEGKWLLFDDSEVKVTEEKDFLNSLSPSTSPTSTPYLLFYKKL
Procedure, shortened: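 In 50mM HEPES pH 7.8 containing 0.5mM EDTA, 1mM TCEP, 0.1 mg/ml BSA and 0.01% Tween-20, 1nM USP1/UAF1 is exposed to compound for 15 min, then Ub-Rho (150nM final) is added and fluorescence is read over time.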

[15] = target: Glutaminase kidney isoform, mitochondrial (Homo sapiens) (UniProt O94925); assay: qHTS for Inhibitors of Glutaminase (GLS): LOPAC Validation (AID 624146);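 further: glutamate product detected by oxidase and peroxidase coupled Amplex red fluorescence gain; series mostly up to about 46 µM; nearly all actives have a fitted effect of over 60% in size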
Sequence of Glutaminase kidney isoform, mitochondrial (Homo sapiens) (O94925 whole entry, looked up, canonical isoform): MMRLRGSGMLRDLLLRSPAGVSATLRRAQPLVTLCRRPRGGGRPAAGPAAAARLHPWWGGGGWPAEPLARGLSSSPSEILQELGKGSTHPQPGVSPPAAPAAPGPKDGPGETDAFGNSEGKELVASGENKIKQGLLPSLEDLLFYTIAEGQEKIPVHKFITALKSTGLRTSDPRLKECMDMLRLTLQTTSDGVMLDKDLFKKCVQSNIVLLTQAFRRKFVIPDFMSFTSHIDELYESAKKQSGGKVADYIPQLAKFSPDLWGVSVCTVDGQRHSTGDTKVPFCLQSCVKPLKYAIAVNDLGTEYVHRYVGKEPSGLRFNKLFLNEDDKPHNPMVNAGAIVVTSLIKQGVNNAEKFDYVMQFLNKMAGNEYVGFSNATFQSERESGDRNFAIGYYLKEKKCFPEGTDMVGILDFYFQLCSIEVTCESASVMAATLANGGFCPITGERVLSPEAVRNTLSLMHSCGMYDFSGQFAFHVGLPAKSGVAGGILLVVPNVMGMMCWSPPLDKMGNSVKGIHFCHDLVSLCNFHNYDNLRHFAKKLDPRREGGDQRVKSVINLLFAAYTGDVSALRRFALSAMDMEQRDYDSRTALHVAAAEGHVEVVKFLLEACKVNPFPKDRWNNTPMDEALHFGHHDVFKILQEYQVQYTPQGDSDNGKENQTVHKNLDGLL
Procedure, shortened: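 Glutamate formation by hKGA was monitored fluorometrically using coupled glutamate oxidase, HRP and Amplex Red. Substrate was added as 1 mM L-glutamine solution; incubation was 30 min at RT after an initial read.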

[16] = qHTS of Trypanosoma Brucei Inhibitors: LOPAC Validation (AID 624147)
Procedure, shortened: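 Assay buffer: 50 mM TEA pH 7.2, 100 mM KCl, 10 mM MgCl2, 0.05% BSA, 0.01% Tween-20. Pyruvate kinase from T. brucei plus substrate met compound, then ADP (130 uM final). Luminescence was read post 45 min RT.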

[17] = target: Glucagon-like peptide 1 receptor (Homo sapiens) (UniProt P43220); assay: qHTS of GLP-1 Receptor Agonists: LOPAC Validation (AID 624148);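 further: higher luminescence signal means agonism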
Sequence of Glucagon-like peptide 1 receptor (Homo sapiens) (P43220 whole entry, looked up): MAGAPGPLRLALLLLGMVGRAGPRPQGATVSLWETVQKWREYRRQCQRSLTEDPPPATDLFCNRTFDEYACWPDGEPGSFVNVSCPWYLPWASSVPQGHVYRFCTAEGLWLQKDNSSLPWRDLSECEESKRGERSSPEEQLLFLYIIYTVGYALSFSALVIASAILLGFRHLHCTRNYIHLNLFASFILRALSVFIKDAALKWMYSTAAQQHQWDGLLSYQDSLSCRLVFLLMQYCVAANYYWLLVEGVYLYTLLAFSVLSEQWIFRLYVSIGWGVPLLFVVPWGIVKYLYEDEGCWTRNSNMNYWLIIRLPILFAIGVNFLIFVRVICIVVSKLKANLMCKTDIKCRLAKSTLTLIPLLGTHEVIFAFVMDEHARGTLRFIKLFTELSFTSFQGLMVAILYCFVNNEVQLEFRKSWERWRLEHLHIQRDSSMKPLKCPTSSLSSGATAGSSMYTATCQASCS
Procedure, shortened: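 HEK293 cells stably co-expressing GLP-1R and a cAMP-responsive luciferase reporter, plated 12 hours before compound, then incubated 4-6 hr at 37 deg C. Luminescence read 12 min after detection reagent.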

[18] = qHTS of Nrf2 Activators: LOPAC Validation (AID 624149)
Procedure, shortened: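 Following overnight seeding in 5% FBS OPTI-MEM, AREc32_Fluc cells receive compounds for a 24 hr incubation at 37 deg C with 5% CO2. Steady-Glo is added, and after 30 min at RT luminescence is recorded.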

[19] = HTS Assay for Allosteric Antagonists of the Human D2 Dopamine Receptor: Hit Validation in HTRF (AID 624455);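 further: stable D1 dopamine receptor cell line scored for blocking the D1 response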
Procedure, shortened: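 Validation of hits used D1 receptor stably expressed in cells with HTRF detection of response inhibition; origin screen measured calcium flux following EC80 dopamine in a force-coupled, inducible Hek293 Trex D2 cell line.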

Measured: Potency

CC[C@@H](CO)Nc1nc(NCc2ccccc2)c2ncn(C(C)C)c2n1
inactive: all assays above
